Data: the supplement of paper PMC7866885, “A novel bicyclic 2,4-diaminopyrimidine inhibitor of Streptococcus suis dihydrofolate reductase” (PeerJ, 2021)
± gives the standard deviation.

Assays:
Streptococcus suis HE06 = test: percent growth relative to DMSO control; higher = less growth inhibition; conditions: 10 µM; incubation time 18 h
Method: (§1)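 CLSI broth microdilution: 5x10^4 CFU of Streptococcus suis (strain P1/7 or HE06) incubated with 10 µM Pathogen Box compound in cation-adjusted Mueller Hinton broth, 37 °C, 5% CO2, 18 h. Growth read as OD600 and expressed as percent of the DMSO-treated control (100%); mean ± SD of three independent experiments.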

Streptococcus suis P1/7 = test: as above; conditions: 10 µM; incubation time 18 h
Method: as §1

SMILES	percent growth (Streptococcus suis HE06)	percent growth (Streptococcus suis P1/7)
CN(C)CCNC(=O)N1CCCN(c2ncnc3cc(-c4ccccc4)sc23)CC1	92.9 ± 31%	72.1 ± 3.5%
CC(C)(C)OC(=O)N1CCN(c2cc(-c3ccc(Oc4ccccc4)cc3)n[nH]2)CC1	89.6 ± 5.8%	
CN(C(=O)c1cc2c(-c3cncnc3)cccc2[nH]1)c1ccccc1	102 ± 29%	72.2 ± 27%
O=C(c1ccc(F)cc1)N(CCNc1ccccc1)c1ccccc1	106 ± 17%	122 ± 66%
Cc1nc(-c2ccccn2)nc(NCCc2ccc(S(C)(=O)=O)cc2)c1Cl	131 ± 60%	73.3 ± 11%
CN1CCC(c2cc(-c3ccncc3)c(-c3ccc(F)cc3)[nH]2)CC1	101 ± 13%	165 ± 140%
CCc1cc(=O)n(C)c(SC(C)C(=O)Nc2ccc(F)cc2)n1 (configuration not stated)	110 ± 23%	74.8 ± 63%
COc1cc(C(F)(F)F)nc2ccc(C)c(N)c12	101 ± 4.2%	95.8 ± 24%
Cc1cccc(Cn2ccc(NC(=O)c3ccc4c(c3)OCO4)n2)c1	75.3 ± 22%	102 ± 23%
O=C(C1CCN(c2nnnn2-c2ccccc2)CC1)N1CCc2ccccc2C1	86.9 ± 28%	62.4 ± 21%
CN1CCN(S(=O)(=O)c2ccc(-c3ccc4c(Nc5ncc(Cl)cn5)ccnc4c3)cc2)CC1	92.2 ± 8.5%	103 ± 47%
CC(=O)Nc1ccc(-c2noc(CC3CCCN(Cc4cccc(F)c4C)C3)n2)cc1 (configuration not stated)	109 ± 44%	108 ± 44%
O=C(Nc1c(O)cccc1-c1nc2c(C(=O)O)cccc2o1)c1cc(-c2ccccc2)on1	61.5 ± 26%	
Cn1ccnc1CNCCS(=O)(=O)c1cccc(Nc2ccc(-c3cccc(F)c3)cn2)c1	91.4 ± 14%	35 ± 38%
O=C(Nc1ccccc1-c1nc2c(C(=O)O)cccc2o1)c1ccccc1	68.4 ± 14%	68.3 ± 5.7%
O=C(Nc1nnc(S)s1)c1cc(Br)ccc1Cl	107 ± 10%	79.5 ± 9.2%
COc1cc(CN2CCC3(C=Cc4ccccc43)CC2)cc2c1OCO2	82 ± 16%	83.9 ± 5.5%
CCOc1ccc(-c2nc(CNCCc3ccc(F)cc3)cs2)cc1	97.3 ± 4.6%	29.5 ± 51%
CCOC(=O)c1c(NC(=O)c2c(F)c(F)c(F)c(F)c2F)sc(C(N)=O)c1C	91.9 ± 6%	83.2 ± 22%
Cc1ccc(S(=O)(=O)n2cc(-c3ccnc(N)c3)c3cc(Br)cnc32)cc1	95.2 ± 32%	61.5 ± 15%
CC1=Nc2ccc(Cl)cc2C(O)(c2ccc(C)cc2)N1CCN1CCCCC1 (configuration not stated)	98.9 ± 32%	91 ± 28%
CNC(=O)C1Cc2ccccc2N1C(=O)Cc1ccc(F)cc1 (configuration not stated)	96.6 ± 1.8%	94.5 ± 32%
O=C(c1ccco1)N(CCCn1ccnc1)c1nc2c(Cl)cccc2s1	36.6 ± 38%	34.1 ± 59%
O=C(Nc1ccc(C(F)(F)F)c(C(F)(F)F)c1)c1cc(Cl)ccc1O	0%	6.44 ± 11%

SMILES	percent growth (Streptococcus suis HE06)	percent growth (Streptococcus suis P1/7)
COC(=O)c1c(NC(=O)c2c(F)c(F)c(F)c(F)c2F)sc2c1CCCCC2	105 ± 7.8%	85.2 ± 3%
O=C(NC1CC1)c1ccc(N2CCOc3ccc(Cl)cc32)s1	73.8 ± 20%	85.5 ± 14%
O=C(C(Cc1c[nH]c2ccccc12)NS(=O)(=O)c1ccc(Cl)cc1)N1CCCCC1 (configuration not stated)	89.3 ± 4.7%	
COc1ccc(-c2cnc3ccc(NCc4ccc(S(N)(=O)=O)cc4)nn23)cn1	85.1 ± 6.3%	
CCCNC(=O)N1CCC2(CC1)CC(=O)c1cc(C)ccc1O2	87.9 ± 23%	61.5 ± 9.9%
O=C(Nc1cccc(Cl)c1)c1cnc(N2CCN(c3ccncc3)CC2)c(Cl)c1	62 ± 36%	
Nc1ncc(Br)cc1-c1nc2cc(Cl)cnc2[nH]1	92.2 ± 8.1%	100 ± 9.8%
CCn1cnc2c(Nc3cc(F)cc(F)c3)nc(C#N)nc21	116 ± 30%	
COc1ccc(-c2cnc3cnc(-c4cccc(OC(C)C)c4)cn23)cc1	59 ± 50%	25.7 ± 45%
CNCCC(Oc1ccc(C(F)(F)F)cc1)c1ccccc1 (configuration not stated)	104 ± 4%	98.5 ± 39%
Nc1ncnc2c1c(-c1cnc3ccccc3c1)nn2CC1CCNCC1	94.9 ± 5.4%	102 ± 20%
O=C(c1ccc(NCCO)cc1)C1C[C@H]1c1ccc(Cl)cc1 (some centres not stated)	147 ± 53%	67 ± 24%
Cc1ncc(-c2ccnc(Nc3ccc(S(C)(=O)=O)cc3)n2)n1C(C)C	89.7 ± 4.3%	150 ± 100%
COc1ccc(Cn2cnc3c(-c4ccco4)nc(Cl)nc32)cc1	88.5 ± 13%	102 ± 42%
COc1cc2ncnc(NC3CCN(Cc4ccccc4)CC3)c2cc1OC	103 ± 27%	122 ± 11%
COc1cc(C2=NCCN2)ccc1-c1cn(-c2cccc(C3=NCCN3)c2)nn1	82.9 ± 23%	73 ± 4.1%
Clc1ccc(CCNc2cc(-c3ccccc3)nc3ncnn23)cc1	79.8 ± 10%	81.5 ± 18%
CS(=O)(=O)N1CCC(Cn2nc(Cc3cccc4ccccc34)c3c(N)ncnc32)CC1	91.3 ± 29%	65.7 ± 20%
CCS(=O)(=O)N(Cc1ccco1)Cc1cc2ccc(C)cc2nc1O	90.6 ± 1.9%	77.1 ± 19%
FC(F)(F)c1nnc2ccc(Cl)nn12	74.8 ± 22%	85 ± 18%
NCCN(C(=O)c1ccc(Cl)cc1Cl)c1ccc(OCc2ccc(Cl)cc2)cc1	68.3 ± 61%	25 ± 43%
O=C(NCc1ccoc1)N1CCN(Cc2ccc3c(c2)OCO3)CC1	94 ± 5.7%	78.3 ± 6.3%
CCOC(=O)c1noc(N)c1-c1ccccc1	107 ± 2.4%	113 ± 32%
CC(C)c1ncc(-c2ccncc2)c([C@H]2CC[C@H](CNC(=O)c3cccnc3)CC2)n1	82.4 ± 8.9%	125 ± 64%

SMILES	percent growth (Streptococcus suis HE06)	percent growth (Streptococcus suis P1/7)
Cc1cc(NCC(C)C)c2n[nH]c(-c3ccccc3)c2n1	81.1 ± 5.3%	122 ± 79%
CCC(Sc1nc2ccccc2o1)C(=O)Nc1nnc(C)s1 (configuration not stated)	34.1 ± 46%	0.154 ± 0.27%
Cc1ccc(-c2nc(CN(Cc3ccccn3)C(C)C)cs2)o1	25.7 ± 44%	19.4 ± 34%
Nc1ncnc2c1ncn2C[C@@H](O)[C@@H](O)C(=O)O	75.9 ± 17%	87.3 ± 15%
Cc1ccc(NC(=O)c2nc[nH]c2C(=O)Nc2nc3ccccc3[nH]2)c(C)c1	47.8 ± 38%	1.93 ± 0.44%
NCCCC(N)(C(=O)O)C(F)F (configuration not stated)	84.8 ± 12%	90.1 ± 16%
CCCCc1ccc(C(=O)Nc2nccc3ccccc23)nc1	32.4 ± 32%	13.4 ± 21%
N#Cc1nc(-c2ccccc2F)oc1NCCc1ccccc1	113 ± 30%	98.7 ± 25%
Cc1cc(Cl)c(S(=O)(=O)N2CCCC2)cc1OCC(=O)NC1CCCCC1	87.7 ± 22%	63.6 ± 18%
COc1ccc(C2=NN(C3CCCCCC3)C(=O)[C@@H]3CC=CC[C@H]23)cc1OCCCCOc1ccc(-c2nn[nH]n2)cc1	0%	0.12 ± 0.21%
COC(=O)C1=C(C)NC(C)=C(C(=O)OC(C)C)C1c1cccc2nonc12 (configuration not stated)	73.1 ± 15%	73.6 ± 34%
CCOc1ccc(-c2nc(NC(=O)CS(=O)(=O)c3ccccc3)sc2C)cc1	76.9 ± 15%	153 ± 100%
CC1CCCN(C(=O)C(C)Nc2cc(Cl)ccc2N2CCOCC2)C1 (configuration not stated)	92 ± 11%	94.4 ± 32%
O=C(c1[nH]nc2c1CCCC2)N1CCN(Cc2ccc3c(c2)OCO3)CC1	81.9 ± 4.7%	99.9 ± 45%
CC(C)=CCC/C(C)=C\CNCCNC1C2CC3CC(C2)CC1C3 (configuration not stated)	0.0687 ± 0.12%	-0.0282 ± 0.049%
O=C(C1CCCCC1)N1CC(=O)N2CCc3ccccc3C2C1 (configuration not stated)	79.3 ± 24%	102 ± 18%
CCN(CC)S(=O)(=O)c1ccc(Cl)c(C(=O)Nc2ccc3nc(C)sc3c2)c1	83.9 ± 6.7%	138 ± 70%
Cc1cc(O)nc(-n2nc(C)cc2C)n1	18.2 ± 21%	2.28 ± 2.3%
O=C1[C@@H](Oc2ccccc2)[C@@H](c2ccc(Cl)cc2)N1CCn1cnc2c(NCc3ccccc3)ncnc21	94.9 ± 4.6%	112 ± 21%
C[C@H](C(N)=O)N1CCCC[C@@H]1c1ccc(OCc2cccc(F)c2)cc1	125 ± 34%	89.7 ± 15%
CNc1snc(C)c1C(=O)NCCOc1ccc(OC)cc1	102 ± 22%	115 ± 71%
O=C(Nc1nnc(-c2ccc(Cl)cc2)o1)c1cccc(C(F)(F)F)c1	0%	2.91 ± 3.9%
COc1cc(NC(=O)Cc2nn(C)c(=O)c3ccccc23)ccc1Cl	82.8 ± 6.6%	108 ± 46%
O=C(NC1CC1)c1ccc(CSCc2ccccc2Cl)o1	83.2 ± 21%	65.8 ± 24%

SMILES	percent growth (Streptococcus suis HE06)	percent growth (Streptococcus suis P1/7)
O[C@@H](c1cc(C(F)(F)F)nc2c(C(F)(F)F)cccc12)[C@H]1CCCCN1	94 ± 6.1%	97.7 ± 18%
c1ccc(Oc2ccc(-c3cc(N4CCNCC4)[nH]n3)cc2)cc1	106 ± 35%	67.6 ± 28%
CNC(=O)c1nn(C)c2c1C(C)(C)Cc1cnc(Nc3ccc(N4CCN(C)CC4)cc3)nc1-2	88.7 ± 21%	92.6 ± 19%
Cc1nc(-c2ccccn2)nc(N(C)CCc2ccccc2)c1Cl	9.53 ± 8.4%	-0.0636 ± 0.11%
Cc1[nH]c2ccccc2c1C(c1cccs1)N1CCN(C)CC1 (configuration not stated)	49 ± 25%	86.1 ± 38%
CN(C)c1cc(NC(=O)Nc2ccccc2)c2ccccc2n1	105 ± 8.6%	87 ± 34%
Clc1ccc(Cl)c(CO[C@H]2CCCC[C@@H]2n2ccnc2)c1	26.2 ± 40%	20.8 ± 36%
COc1ccc(C2=NCCN2)cc1-c1cn(-c2cccc(C3=NCCN3)c2)nn1	99.9 ± 10%	87.9 ± 21%
FC(F)(F)c1cnc(Sc2nnc(-c3ccncc3)o2)c(Cl)c1	94.8 ± 27%	67.2 ± 20%
Oc1c(I)cc(I)c2cccnc12	0.688 ± 0.61%	-0.0569 ± 0.099%
CCc1c(C)nc(-n2nc(C)cc2NC(=O)c2ccccc2SC)[nH]c1=O	0.0799 ± 0.092%	1.97 ± 3.8%
CC(C)(C)CN1C(=O)C(c2ccccc2)(c2ccccc2)N=C1N	46.1 ± 39%	49.6 ± 44%
Cc1ccc2cc(C3NC(=O)c4ccccc4N3)c(Cl)nc2c1 (configuration not stated)	72.4 ± 16%	116 ± 46%
COc1ccc(CN2CCOc3ccc(C(C)(O)CN(C)C)cc3C2)cc1C (configuration not stated)	103 ± 14%	101 ± 27%
Cc1cnc(N2CCN[C@@H](Cc3ccccc3)C2)nc1Oc1ccc(-n2ccnc2)cc1	98.9 ± 9.1%	109 ± 29%
Cc1nc(-c2cccc(NCc3ccccc3)c2)[nH]c1C	60.1 ± 36%	12 ± 5.5%
Clc1ccc(CN2CCN(C3=NCCN3)CC2)cc1Cl	89 ± 2.1%	72.2 ± 28%
COc1cc(C2=NCCN2)cc2cc(-c3ccc(C4=NCCN4)cc3)oc12	106 ± 34%	83.2 ± 17%
Cc1cccc(NC(=O)c2cc(S(=O)(=O)N(C)c3ccc(F)cc3)ccc2Cl)n1	111 ± 31%	112 ± 33%
CCc1ccccc1-n1c(C)cn2c3c(=O)n(C(C(=O)OC)C(C)C)c(=O)n(C)c3nc12 (configuration not stated)	109 ± 4.8%	101 ± 14%
O=C(Nc1ccc(N2CCNCC2)cc1)c1ccn2ncc(-c3cccc(Cl)c3)c2n1	98.9 ± 27%	75.2 ± 22%
CCNC(=O)C(C)Nc1nc(-c2cccnc2)nc2sc(C)c(C)c12 (configuration not stated)	101 ± 8.4%	64.5 ± 34%
